Assay [1] can be described thus: compound effects on lung adenocarcinoma cell viability – A549, calcein-AM fluorescence, 48 h, basal, profiling panel (AID 1162). Further: test concentration not given here. Particulars: higher = more signal.
The nature of assay [2]: compound effects on differentiated 3T3-L1 adipocyte viability – cell-based, 3T3-L1 adipocytes, calcein-AM fluorescence, 48 h, basal, profiling panel (AID 1163). Further: test concentration not given here. To be noted: 3T3-L1 adipocytes viability, higher = more signal.
Assay [3] can be described thus: compound effects on hepatocellular carcinoma cell viability – HepG2, calcein-AM fluorescence, 48 h, basal, profiling panel (AID 1164). Further: test concentration not given here. To be noted: higher = more signal.
Assay [4] can be described thus: compound effects on multiple myeloma cell viability – MM1S, calcein-AM fluorescence, 48 h, basal, profiling panel (AID 1165).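 Further: viability of MM1S multiple myeloma cells under basal unstimulated conditions; test concentration not given here.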 To be noted: higher = more signal.
Assay [5] in a line: calcein-AM signal in unstimulated myeloma cells – cell-based, calcein-AM fluorescence, 48 h, PK04 Diversity Set, profiling panel (AID 1166).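 Further: cells grown under basal conditions without added stimulus; test concentration not given here.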 Particulars: RPMI8226 myeloma viability, higher = more signal.
The nature of assay [6]: JC-1 mitochondrial signal, unstimulated HepG2 cells – cell-based, JC-1 fluorescence, 24 h, 100 nL compound, profiling panel (AID 1167). Further: test concentration not given here. Particulars: HepG2 mitochondrial potential, higher = more signal.
Assay [7] is described as follows: JC-1 mitochondrial signal, unstimulated adipocytes – cell-based, JC-1 fluorescence, 3T3-L1 adipocytes, 24 h, 100 nL compound, profiling panel (AID 1168). Further: test concentration not given here. Particulars: JC-1 mitochondrial fluorescence, higher = more signal, called active from +8 up or from −8 down.
The nature of assay [8]: JC-1 mitochondrial signal, unstimulated myeloma cells – cell-based, JC-1 fluorescence, RPMI8226, 24 h, 100 nL compound, profiling panel (AID 1169). Further: test concentration not given here. To be noted: JC-1 mitochondrial potential fluorescence, higher = more signal.
Assay [9] in a line: JC-1 mitochondrial signal, unstimulated MM1S myeloma – cell-based, JC-1 fluorescence, 24 h, 100 nL compound, profiling panel (AID 1170). Further: test concentration not given here. Particulars: MM1S mitochondrial potential, higher = more signal.
A short description of assay [10]: resazurin metabolic signal in A549 cells – cell-based, resazurin fluorescence, 24 h, PK04 Diversity Set, profiling panel (AID 1171). Further: test concentration not given here. To be noted: A549 viability, higher = more signal, called active from +8 up or from −8 down.
Assay [11] is described as follows: resazurin metabolic signal in HepG2 cells – cell-based, resazurin fluorescence, 24 h, PK04 Diversity Set, profiling panel (AID 1172). Further: test concentration not given here. To be noted: HepG2 viability, higher = more signal.
Assay [12] can be described thus: budding yeast growth changes without added modifier – OD600, strain BY4716, 24 h, basal condition, primary screen (AID 1173). To be noted: S. cerevisiae BY4716 growth, OD600, 24 h; higher = more signal, called active from +8 up or from −8 down.
Assay [13] in a line: viability profiling in MM1S myeloma cells – cell-based, resazurin fluorescence, basal, 24 h, PK04 Diversity Set, profiling panel (AID 1174). Further: test concentration not given here. To be noted: higher = more signal, called active from +8 up or from −8 down. In general terms: The colour change of resazurin is a common sign of viable cells or microbes.
The target in assay [14] is Dihydroorotate dehydrogenase (quinone), mitochondrial (Plasmodium falciparum (isolate 3D7)) (UniProt Q08210). Put plainly: inhibition of P. falciparum DHODH – biochemical, C-terminal His tag, absorbance 600 nm, primary screen (AID 1175).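 Further: recombinant parasite enzyme with a five histidine tag at its C terminus; test concentration not given here.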 To be noted: PfDHODH enzyme, DCIP absorbance 600 nm; higher = more signal, called active from +8 up or from −8 down.
Sequence of Dihydroorotate dehydrogenase (quinone), mitochondrial (Plasmodium falciparum (isolate 3D7)) (Q08210 whole entry, looked up): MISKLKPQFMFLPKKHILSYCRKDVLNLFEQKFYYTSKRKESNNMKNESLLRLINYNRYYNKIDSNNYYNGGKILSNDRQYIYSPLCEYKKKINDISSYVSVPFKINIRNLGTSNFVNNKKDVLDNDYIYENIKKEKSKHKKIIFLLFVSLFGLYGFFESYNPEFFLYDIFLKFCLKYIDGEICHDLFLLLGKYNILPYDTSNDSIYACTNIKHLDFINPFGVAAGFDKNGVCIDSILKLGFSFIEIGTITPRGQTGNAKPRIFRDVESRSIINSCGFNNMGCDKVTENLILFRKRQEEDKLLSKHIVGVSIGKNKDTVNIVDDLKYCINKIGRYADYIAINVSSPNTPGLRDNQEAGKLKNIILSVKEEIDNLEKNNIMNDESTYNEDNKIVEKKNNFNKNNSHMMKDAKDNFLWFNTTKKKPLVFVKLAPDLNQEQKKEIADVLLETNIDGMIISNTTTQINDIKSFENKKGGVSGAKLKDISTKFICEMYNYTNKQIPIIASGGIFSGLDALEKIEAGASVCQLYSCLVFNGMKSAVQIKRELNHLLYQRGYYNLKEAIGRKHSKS
The nature of assay [15]: inhibition of PAO1 biofilm formation – strain PAO1, LB-PBS medium, absorbance 600 nm, primary screen (AID 1176). Further: test concentration not given here. Particulars: P. aeruginosa PAO1 growth/biofilm, A600, 12 h; higher = more signal.
Assay [16] is described as follows: growth modulation of vineyard yeast isolate – strain RM11-1a, OD600, basal, 24 h, primary screen (AID 1177).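 Further: cultures grown under basal conditions with no added stressor; test concentration not given here.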 To be noted: S. cerevisiae RM11-1a growth, OD600, 24 h; higher = more signal, called active from +8 up or from −8 down.
Assay [17] in a line: growth of efflux-deficient E. coli DRC39 – strain DRC39, OD650, 24 h, E. coli filamentation inducers, primary screen (AID 1178).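 Further: growth measured as culture turbidity by optical density at 650 nm; test concentration not given here.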 Particulars: E. coli DRC39 acrAB, higher = more signal, called active from +8 up or from −8 down.
Assay [18] is described as follows: growth of efflux-deficient E. coli DRC39 – strain DRC39, OD650, 48 h, E. coli filamentation inducers, primary screen (AID 1179).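 Further: screen aims at cell division blockers that make cells filament.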 To be noted: E. coli DRC39 delta-acrAB growth, higher = more signal, called active from +8 up or from −8 down.
Assay [19] can be described thus: viability profiling in RPMI8226 myeloma cells – cell-based, resazurin fluorescence, basal, 24 h, PK04 Diversity Set, profiling panel (AID 1180).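 Further: RPMI8826 multiple myeloma cell line at 5000 cells per well; test concentration not given here.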 Particulars: higher = more signal.
Assay [20] concerns the target E3 ubiquitin-protein ligase XIAP (Homo sapiens) (UniProt P98170). In words: small molecules binding XIAP protein – biophysical, small-molecule microarray, fluorescence 635 nm, primary screen (AID 1181).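 Further: score merges 667 nm emission and signal to noise over triplicate slides.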 Particulars: higher = more signal.

For nine compounds, z-score and composite z-score results are on record in PubChem BioAssay.

Calls of active or inactive are those of the source. Unless noted, how the calls were made is not given here.

Sequence of E3 ubiquitin-protein ligase XIAP (Homo sapiens) (P98170 whole entry, looked up): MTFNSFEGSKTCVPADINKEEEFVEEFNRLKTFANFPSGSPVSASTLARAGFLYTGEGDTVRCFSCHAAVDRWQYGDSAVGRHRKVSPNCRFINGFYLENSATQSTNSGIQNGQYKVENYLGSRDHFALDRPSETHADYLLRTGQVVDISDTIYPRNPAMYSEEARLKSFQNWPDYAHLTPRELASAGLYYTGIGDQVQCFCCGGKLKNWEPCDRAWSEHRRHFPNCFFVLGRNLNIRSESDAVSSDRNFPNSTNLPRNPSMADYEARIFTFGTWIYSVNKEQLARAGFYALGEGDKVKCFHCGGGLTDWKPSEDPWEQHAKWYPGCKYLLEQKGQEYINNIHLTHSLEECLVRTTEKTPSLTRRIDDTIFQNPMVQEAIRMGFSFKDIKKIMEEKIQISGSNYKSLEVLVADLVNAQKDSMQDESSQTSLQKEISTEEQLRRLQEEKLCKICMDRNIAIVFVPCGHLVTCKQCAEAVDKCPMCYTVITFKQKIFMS

Take `C=CC[C@H](O)c1ccc(O)c(F)c1`: the z-score in assay [1] is -0.402; in assay [2], 0.329; in assay [3], -0.821; in assay [4], -0.229; in assay [5], -0.426; in assay [6], -0.737. Besides, the z-score in assay [7] is 0.083 (inactive); in [8] it was -0.153; in [9] it was 0.384; in assay [10], -0.396 (inactive); in assay [11], -0.632; in assay [12] it was -2.36 (inactive). Moreover, the z-score in assay [13] was -0.711 (inactive); in assay [15] it was 0.131 (inactive); in assay [16], -0.498 (inactive); in assay [17], 0.117 (inactive); in assay [18], 0.0282 (inactive); in assay [19], -0.0926. Moreover, the composite z-score in assay [14] was -0.0056 (inactive); in [20] it was -0.0088.

Consider `C=CCOC(=O)[C@H]1[C@@H]2C(=O)O[C@@H](c3ccccc3)[C@@H](c3ccccc3)N2[C@@H](c2ccc(OCCOC(=O)[C@H]3C[C@H]4C(=O)NCC(=O)N4[C@H]3c3ccc(O)cc3)cc2)[C@]12C(=O)Nc1ccccc12`, for which the z-score in assay [1] was -0.759; in assay [2], 0.645; in assay [3], -1.05; in [4] it was 0.117; in [5], -0.259; in assay [6], -1.42. The z-score in [7] was 0.962 (inactive); in assay [8] it was -0.356; in [9] it was -0.821; in [10], 0.729 (inactive); in assay [11] it was -0.0886; in assay [12] it was 1.1 (inactive). In addition, the z-score is 1.02 (inactive) in assay [13]; 0.916 (inactive) in [15]; 2.99 (inactive) in assay [16]; 0.504 (inactive) in assay [17]; -0.0754 (inactive) in [18]; 1.72 in assay [19]. Besides, the composite z-score is 0.814 (inactive) in assay [14] and -0.202 in [20].

For `COc1ccc(C(=O)Nc2cccc(CN3C(=O)[C@]4(O[C@H](CC(=O)N(CCO)Cc5ccccc5)[C@@H]([Si](C)(C)c5ccc(OC)cc5)[C@@H]4C)c4ccccc43)c2)cc1`, the z-score in assay [1] was -0.983; in assay [2], 0.385; in assay [3], -0.801; in assay [4] it was -0.829; in [5], -3.92; in [6], 0.52. The z-score in [7] is 1.3 (inactive); in [8], -0.877; in assay [9] it was -1.51; in assay [10] it was -1.51 (inactive); in [11], -0.754; in assay [12], 0.404 (inactive). Also, the z-score was -1.87 (inactive) in assay [13]; 0.769 (inactive) in assay [15]; 3.54 (inactive) in assay [16]; 1.46 (inactive) in [17]; 0.852 (inactive) in assay [18]; -1.52 in assay [19]. For the same compound, the composite z-score in assay [14] is -1.92 (inactive); in assay [20] it was 1.38.

In the case of `CCCCCN1CC=CC23O[C@@H]4/C=C\CCCOC(=O)C4[C@H]2C(=O)N(CCO)[C@@H]3C1=O` (stereo not given in full), the z-score in [1] was 0.415; in [2], 1.64; in assay [3] it was 0.0134; in assay [4] it was 1.59; in assay [5] it was 0.218; in assay [6] it was -0.242. The z-score was -0.428 (inactive) in [7]; 0.699 in [8]; -0.307 in assay [9]; -0.231 (inactive) in assay [10]; -0.192 in assay [11]; -1.2 (inactive) in assay [12]. In addition, the z-score is 1.22 (inactive) in assay [13]; 0.938 (inactive) in [15]; -0.843 (inactive) in assay [16]; 0.859 (inactive) in [17]; 0.188 (inactive) in assay [18]; 0.936 in assay [19]. Further, the composite z-score was -0.195 (inactive) in [14] and -0.0918 in assay [20].

In the case of `O=C(NCCN1CCOCC1)[C@@H]1c2ccccc2C(=O)N(CC23CC4CC(CC(C4)C2)C3)[C@H]1c1ccc(CO)cc1`, the z-score was -0.0791 in assay [1]; 1.43 in assay [2]; 0.45 in assay [3]; -0.846 in [4]; -0.327 in assay [5]; 2.95 in assay [6]. For the same compound, the z-score was -0.634 (inactive) in [7]; 0.434 in assay [8]; -0.388 in assay [9]; 1.8 (inactive) in assay [10]; 0.258 in [11]; -1.18 (inactive) in assay [12]. Besides, the z-score was 0.631 (inactive) in assay [13]; -0.121 (inactive) in assay [15]; 1.19 (inactive) in [16]; 0.1 (inactive) in assay [17]; 0.108 (inactive) in assay [18]; 0.96 in assay [19]. Also, the composite z-score is 0.533 (inactive) in assay [14] and 0.0593 in [20].

Turning to `CC(C)N1C(=O)[C@@]2(Cc3ccccc31)c1ccccc1C(=O)N(Cc1ccccc1C(F)(F)F)[C@H]2c1ccc(CO)cc1`, the z-score was -0.262 in assay [1]; 0.523 in [2]; 0.133 in assay [3]; -0.895 in assay [4]; -1.27 in assay [5]; -0.77 in assay [6]. In addition, the z-score is 0.109 (inactive) in [7]; 0.0301 in assay [8]; 1.03 in [9]; 0.752 (inactive) in assay [10]; 0.0887 in assay [11]; 0.407 (inactive) in assay [12]. Also, the z-score is 0.0922 (inactive) in assay [13]; 0.146 (inactive) in assay [15]; -0.107 (inactive) in assay [16]; -0.0949 (inactive) in assay [17]; -0.818 (inactive) in [18]; 0.566 in [19]. The composite z-score in assay [14] was -18 (active); in assay [20], 0.0377.

Regarding `Cc1ccc(S[C@]2(C(=O)NCC(C)C)CC(=O)N(C(C)C)[C@@H]2c2ccc(CO)cc2I)cc1`, the z-score in assay [1] is 1.97; in assay [2] it was 0.508; in [3] it was 0.867; in [4], -2.41; in assay [5], -2.03; in assay [6] it was 0.978. Moreover, the z-score in [7] was 0.953 (inactive); in assay [8] it was -0.94; in assay [9] it was -1.19; in [10], 0.677 (inactive); in assay [11], -0.16; in assay [12], -2.09 (inactive). Also, the z-score in assay [13] was -1.52 (inactive); in [15], -0.288 (inactive); in assay [16] it was -0.91 (inactive); in assay [17], 0.485 (inactive); in [18] it was -0.117 (inactive); in assay [19] it was -1.8. Also, the composite z-score in assay [14] was -0.332 (inactive); in assay [20], -0.128.

As for `COc1ccc(-c2cc3c(c(CCc4ccccc4)n2)[Si](C(C)C)(C(C)C)O[C@H]3c2ccccc2)cn1`, the z-score is 0.359 in assay [1]; -0.724 in [2]; 1.27 in assay [3]; -1.82 in [4]; -2.55 in assay [5]; -2.71 in [6]. Besides, the z-score in assay [7] is -0.904 (inactive); in [8] it was -0.405; in assay [9], -0.622; in assay [10], 0.996 (inactive); in assay [11], -0.166; in assay [12], 0.871 (inactive). Besides, the z-score in assay [13] is 0.694 (inactive); in assay [15], 0.726 (inactive); in assay [16], 0.868 (inactive); in [17], -1.19 (inactive); in assay [18], -0.893 (inactive); in assay [19] it was -0.555. In addition, the composite z-score in [14] was -0.575 (inactive); in [20], -0.12.

As for `C=CCNC(=O)[C@H]1[C@@H]2C(=O)O[C@@H](c3ccccc3)[C@@H](c3ccccc3)N2[C@@H](c2ccc(O)cc2)[C@]12C(=O)N(C(=O)OCCOC)c1ccc(C#Cc3ccc(OC)cc3)cc12`, the z-score in assay [1] is -0.98; in assay [2], -1.44; in [3] it was 0.147; in assay [4], -1.26; in assay [5], -1.2; in assay [6] it was -1.62. Besides, the z-score in assay [7] is 0.202 (inactive); in [8] it was -0.625; in [9], -0.804; in [10], -0.0733 (inactive); in [11] it was 0.267; in assay [12], 0.469 (inactive). Also, the z-score is -0.466 (inactive) in assay [13]; 0.485 (inactive) in [15]; 0.539 (inactive) in [16]; -1.2 (inactive) in assay [17]; -0.844 (inactive) in assay [18]; -0.772 in assay [19]. Besides, the composite z-score was -0.208 (inactive) in [14] and -0.0427 in assay [20].
